Results from PubChem BioAssay (EPA / NIEHS).
Values joined by “and” are separate entries in the source; they are usually repeats but may differ in a detail not shown here. Equal values may be shown once. Inconclusive results are not listed. More than one record can exist for a structure, and the calls need not agree. Active and inactive are the calls of the source. Rule for the calls: active = hit-call score of the fitted dose curve at least 0.9, where 1 is the maximum; inconclusive = response in the unintended direction; inactive = score below 0.9.

molecular target: Cellular tumor antigen p53 (Homo sapiens) (UniProt P04637); experiment: TOX21_p53_BLA_p3_ratio: Tox21 HCT-116 p53 Agonism Beta-lactamase Assay, Ratio, Phase 3 (AID 2283596)
From the text: TOX21_p53_BLA_p3 is a cell-based, single-readout assay that uses HCT116, a human intestinal cell line, […] in a 1536-well plate.TOX21_p53_BLA_p3_ratio is an assay readout measuring reporter gene via receptor activity and designed using inducible reporter (beta lactamase induction) detected with GAL4 b-lactamase reporter gene. The signal is derived from the ratio of cleaved (ch2) to uncleaved (ch1) reporter gene substrate used as the measure of target activity.Data from the assay component TOX21_p53_BLA_p3_ratio was analyzed into 1 assay endpoint. This assay endpoint, TOX21_p53_BLA_p3_ratio, was analyzed in the positive analysis fitting direction relative to DMSO as the negative control and baseline of activity. Using a type of inducible reporter, gain-of-signal activity can be used to understand changes in the reporter gene as they relate to the gene TP53. Furthermore, this assay endpoint can be referred to as a primary readout, because this assay has produced multiple assay endpoints where this ratio serves a reporter gene function to understand target activity. To generalize the intended target to other relatable targets, this assay endpoint is annotated to the DNA binding intended target family, where the subfamily is tumor suppressor.
Thawing Method: Place 14 mL of pre-warmed thaw medium into a 15 mL of conical tub. Remove the vial of cells to be thawed from liquid nitrogen and thaw rapidly by placing at 37C in a water bath with gentle agitation for 1-2 minutes. Decontaminate the vial by wiping with 70% ethanol before opening in a biological safety cabinet. Transfer the vial contents drop-wise into 14 mL of thaw medium in a sterile 15-mL conical tub. Centrifuge cells at 900 rpm for 4 minutes and resuspend in thaw medium. Transfer contents to the T75 tissue culture flask containing Thaw Medium and place flask in a humidified 37C/5% CO2 incubator. Switch to growth medium at first passage.Propagation Method: Aspirate medium, rinse once in DPBS, add 0.25% Trypsin/EDTA and swirl to coat the cell evenly. Add an equal volume of Growth Medium to inactivate Trypsin after 2-3 minutes incubation at 37C. Centrifuge cells at 900 rpm for 4 minutes and resuspend in growth medium. Cell should be passage or fed at least twice a week.Assay Protocol: Harvest cells from culture in growth medium and resuspend in assay medium. 2.2 Dispense 4000 cells/5 uL/well into 1536-well black/clear bottom plates using a Multidrop dispenser. After the cells were incubated at 37C for 5 hours, 23 nL of compounds dissolved in DMSO were transferred to the assay plate by a PinTool resulting in a 217-fold dilution. Incubate the plates for 16 hours at 37C, 5% CO2. Add 1 uL of 6X LiveBLAzer FRET B/G (CCF4-AM) Substrate Mixture to each well using a BioRAPTR dispenser and incubate the plates at room temperature for 2 hours. Measure fluorescence intensity at 460 and 530 nm emission and 405 nm excitation by an Envision detector. Data is expressed as the ratio of 460nm/530nm emissions. Add 4 uL of Cell-titer Glo to each well using BioRAPTR and incubate the plates at room temperature for 2 hours. Measure fluorescence intensity by a VewLux plate reader.

Chain of Cellular tumor antigen p53 (Homo sapiens) (P04637 whole entry, looked up, the tested form may be a part): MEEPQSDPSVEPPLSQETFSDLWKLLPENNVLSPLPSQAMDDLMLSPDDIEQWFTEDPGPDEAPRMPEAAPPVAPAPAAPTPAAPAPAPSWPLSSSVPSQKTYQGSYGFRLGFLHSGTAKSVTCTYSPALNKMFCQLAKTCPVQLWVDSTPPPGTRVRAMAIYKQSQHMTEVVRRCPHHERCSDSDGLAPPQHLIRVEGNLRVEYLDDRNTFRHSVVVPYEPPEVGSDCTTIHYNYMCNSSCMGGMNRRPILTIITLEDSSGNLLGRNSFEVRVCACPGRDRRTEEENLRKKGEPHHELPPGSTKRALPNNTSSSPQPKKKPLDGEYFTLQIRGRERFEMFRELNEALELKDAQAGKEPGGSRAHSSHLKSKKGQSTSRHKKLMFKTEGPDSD

SMILES	outcome	AC50
N#CCBr	inactive	–
c1ccc2c(c1)Sc1ccccc1N2C[C@@H]1CN2CCC1CC2	inactive	–
C[C@@H]1CC[C@@]2(OC1)O[C@H]1[C@@H](O)[C@H]3[C@@H]4CC[C@H]5C[C@@H](O[C@@H]6O[C@H](CO)[C@H](O[C@@H]7O[C@H](CO)[C@@H](O)[C@H](O[C@@H]8OC[C@@H](O)[C@H](O)[C@H]8O)[C@H]7O[C@@H]7O[C@H](CO)[C@@H](O)[C@H](O[C@@H]8O[C@H](CO)[C@@H](O)[C@H](O)[C@H]8O)[C@H]7O)[C@H](O)[C@H]6O)[C@H](O)C[C@]5(C)[C@H]4CC[C@]3(C)[C@H]1[C@@H]2C	–	81.5 µM (active)
S=c1[nH]c2ccccc2[nH]1	inactive	–
C[C@]12Cc3nonc3C[C@@H]1CC[C@@H]1[C@@H]2CC[C@@]2(C)[C@H]1CC[C@]2(C)O	inactive	–
Clc1ccc(CSC(Cn2ccnc2)c2ccc(Cl)cc2Cl)cc1 (stereo not given)	inactive	–
O=C(O)c1ccc2[nH]cc(CCCCN3CC=C(c4ccccc4)CC3)c2c1	inactive	–
COC1=CC=C2[C@H]3Cc4ccc(OC)c5c4[C@@]2(CCN3C)[C@H]1O5	inactive	–
O=NN1CCNCC1	inactive	–
COc1ccc2c(c1OC)CN1CCc3cc4c(cc3C1C2)OCO4 (stereo not given)	inactive	–
Nc1ccc(Cl)c(Cl)c1	inactive	–
CCN(C)N=O	inactive	–
CCCCCCCCCCCCCCn1cc[n+](C)c1	inactive	14 µM (active) and 6.93 µM (active)
CC(C)(C)NCC(O)c1ccccc1Cl (stereo not given)	inactive	–
C1CS1	inactive	–
CC1CCC(C(C)C)C(OC(=O)c2ccccc2N)C1 (stereo not given)	inactive	–
N[C@@H](Cc1ccc(Oc2cc(I)c(O)c(I)c2)c(I)c1)C(=O)O	inactive	–
NCCc1ccc(O)cc1	inactive	–
O=[N+]([O-])c1cc([N+](=O)[O-])c2ccccc2c1	inactive	–
NCCOS(=O)(=O)O	inactive	–

SMILES	outcome	AC50
CNC(C)CC1CCCCC1 (stereo not given)	inactive	–
C[C@@H]1O[C@@H](O[C@@H]2C=C3CC[C@@H]4[C@H](CC[C@]5(C)[C@@H](c6ccc(=O)oc6)CC[C@]45O)[C@@]3(C)CC2)[C@H](O)[C@H](O)[C@H]1O	inactive	–
CCNc1nc(NC(C)C)nc(OC)n1	inactive	–
FC(F)OC(F)(F)C(F)Cl (stereo not given)	inactive	–
CNC(=O)ON=C(CSC)C(C)(C)C	inactive	–
COc1c(C(C)(C)C)cc([N+](=O)[O-])c(C)c1[N+](=O)[O-]	inactive	–
C[C@]12C/C(=C/O)C(=O)C[C@@H]1CC[C@@H]1[C@@H]2CC[C@@]2(C)[C@H]1CC[C@]2(C)O	inactive	–
Clc1ccc(CCC(Cn2ccnc2)Sc2c(Cl)cccc2Cl)cc1 (stereo not given)	–	15.9 µM (active)
O=c1[nH]c2ccccc2n1CCCN1CCC(n2c(=O)[nH]c3cc(Cl)ccc32)CC1	inactive	–
CC=Cc1ccc2c(c1)OCO2	inactive	–
CC(C)[N+](C)(CCC(C(N)=O)(c1ccccc1)c1ccccc1)C(C)C	inactive	–
CCCCCCCCn1cc[n+](C)c1	–	14.7 µM (active) [middle of 4 runs]
O=C(Nc1ccccc1)N(Cc1ccc(Cl)cc1)C1CCCC1	inactive	–
CCOC(=O)COc1ccc(Cl)cc1Cl	inactive	–
N#CC(Cl)(Cl)Cl	inactive	–
Nc1ccc([N+](=O)[O-])cc1N	inactive	–
Cc1nnc2n1-c1sc(CCc3ccc(CC(C)C)cc3)cc1C(c1ccccc1Cl)=NC2C (stereo not given)	–	27.4 µM (active)
C=C(Cl)CSC(=S)N(CC)CC	inactive	–
CN1C[C@H](C(=O)N[C@]2(C)O[C@@]3(O)[C@@H]4CCCN4C(=O)[C@H](Cc4ccccc4)N3C2=O)C=C2c3cccc4[nH]cc(c34)C[C@H]21	inactive	–
